For some assays here: Entries with a potency or affinity are not part of this list.
Key:
Parameters in all cases: scale not given: direction of the effect not stated beside the values
[1] = target: Protein translocase subunit SecA (Escherichia coli (strain K12)) (UniProt P10408); assay: Assay to Identify E. coli SecA ATPase Inhibitors; type: functional; details: 30 µM
[2] = target: T1, Ubiquitin-activating enzyme e1, putative (Leishmania donovani (strain BPK282A1)) (UniProt E9BSI1); assay: Leishmania donovani Ubiquitin Activating Enzyme (LdE1); type: functional; details: 30 µM
T1 sequence (whole entry): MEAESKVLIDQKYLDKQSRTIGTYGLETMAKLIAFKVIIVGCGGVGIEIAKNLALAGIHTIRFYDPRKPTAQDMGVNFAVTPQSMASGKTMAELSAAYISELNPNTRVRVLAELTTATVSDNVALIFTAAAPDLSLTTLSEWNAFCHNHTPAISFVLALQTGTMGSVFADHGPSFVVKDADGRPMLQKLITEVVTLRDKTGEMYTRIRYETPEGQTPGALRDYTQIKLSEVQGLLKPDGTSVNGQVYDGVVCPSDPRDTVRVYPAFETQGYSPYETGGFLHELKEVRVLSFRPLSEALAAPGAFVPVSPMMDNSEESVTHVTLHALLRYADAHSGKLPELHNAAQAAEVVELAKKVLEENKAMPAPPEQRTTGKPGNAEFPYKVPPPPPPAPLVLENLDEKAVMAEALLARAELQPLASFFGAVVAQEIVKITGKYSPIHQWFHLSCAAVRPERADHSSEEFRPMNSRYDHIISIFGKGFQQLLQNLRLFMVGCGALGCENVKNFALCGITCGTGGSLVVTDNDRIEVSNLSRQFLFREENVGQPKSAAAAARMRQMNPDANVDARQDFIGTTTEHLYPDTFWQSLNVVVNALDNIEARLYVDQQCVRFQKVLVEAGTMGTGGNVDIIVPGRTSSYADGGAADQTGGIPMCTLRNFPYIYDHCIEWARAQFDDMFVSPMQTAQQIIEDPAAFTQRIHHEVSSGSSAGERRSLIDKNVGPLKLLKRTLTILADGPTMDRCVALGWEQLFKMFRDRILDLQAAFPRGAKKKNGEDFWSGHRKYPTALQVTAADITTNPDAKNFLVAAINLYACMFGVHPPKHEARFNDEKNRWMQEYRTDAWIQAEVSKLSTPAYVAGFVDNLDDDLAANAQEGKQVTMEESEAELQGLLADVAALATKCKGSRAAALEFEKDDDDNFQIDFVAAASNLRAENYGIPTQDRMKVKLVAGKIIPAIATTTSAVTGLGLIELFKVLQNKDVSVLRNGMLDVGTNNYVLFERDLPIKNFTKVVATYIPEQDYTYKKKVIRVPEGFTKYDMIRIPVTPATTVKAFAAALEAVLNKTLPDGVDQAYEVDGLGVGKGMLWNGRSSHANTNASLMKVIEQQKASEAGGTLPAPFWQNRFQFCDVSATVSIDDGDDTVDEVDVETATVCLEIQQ

[3] = target: AMP-activated protein kinase, AMPK (Homo sapiens) (UniProt P54646+O43741+P54619+Q9UGJ0+Q9Y478+Q13131+Q9UGI9); assay: AMP-dependent Kinase enzyme assay. An in vitro enzyme assay that detects ADP turnover that is directly proportional to AMPK activity. This uses naive AMPK that is activated during the assay with MK-8722; type: functional; details: 30 µM
[4] = target: Sialic acid-binding Ig-like lectin 9 (Homo sapiens) (UniProt Q9Y336); assay: Hs-Siglec9 ALPHAscreen SOP 20170721; details: 10 µM
Trypanosoma cruzi = assay: Trypanosoma cruzi phosphomannomutase and mannose-1-phosphate guanylyltransferase assay; type: functional; details: 10 µM
[5] = target: T2, Arginase-2, mitochondrial (Homo sapiens) (UniProt P78540); assay: in vitro enzyme assay to detect the production of urea directly proportional to the activity of Arginase II; type: functional; details: 33.3 µM; also: in the data most compounds retested in dose-response had high values
T2 sequence (whole entry): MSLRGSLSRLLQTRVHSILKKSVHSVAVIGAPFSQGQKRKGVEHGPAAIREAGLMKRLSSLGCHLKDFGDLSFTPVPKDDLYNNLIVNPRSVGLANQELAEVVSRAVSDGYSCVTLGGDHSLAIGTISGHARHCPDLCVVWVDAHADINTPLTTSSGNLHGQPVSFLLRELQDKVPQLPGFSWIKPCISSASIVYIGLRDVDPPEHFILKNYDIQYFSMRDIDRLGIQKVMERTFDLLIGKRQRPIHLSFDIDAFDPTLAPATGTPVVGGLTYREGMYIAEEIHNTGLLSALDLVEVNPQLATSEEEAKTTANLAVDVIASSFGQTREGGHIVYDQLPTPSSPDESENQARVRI

[6] = target: T3, Proteasome subunit beta (Trypanosoma cruzi) (UniProt O96673); assay: Trypanosoma cruzi proteasome chymotrypsin-like activity (TcProtChymo) assay.; also: in the data most compounds retested in dose-response had high values; type: functional; details: 9.37 µM
T3 sequence (whole entry): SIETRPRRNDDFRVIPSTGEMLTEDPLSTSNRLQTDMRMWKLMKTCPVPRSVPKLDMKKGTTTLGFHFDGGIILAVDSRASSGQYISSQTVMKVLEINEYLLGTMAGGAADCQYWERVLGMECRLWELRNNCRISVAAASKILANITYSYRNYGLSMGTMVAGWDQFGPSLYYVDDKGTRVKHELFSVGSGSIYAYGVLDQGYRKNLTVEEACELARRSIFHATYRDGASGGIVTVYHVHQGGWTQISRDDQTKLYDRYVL

Homo sapiens = organism: Homo sapiens; assay: To identify inhibition of the IFN signalling (Jak-Stat) pathway via expression of an eGFP reporter gene under the control of an IFN-stimulated response element (ISRE) containing MxA promoter.; type: functional; details: 30 µM
[7] = target: T4, Tyrosyl-tRNA synthetase, putative (Trypanosoma cruzi (strain CL Brener)) (UniProt Q4DSP6); assay: Trypanosoma cruzi tyrosyl tRNA synthetase (TcYRS) _High Tyrosine SOP; type: functional; details: 30 µM; also: in the data most compounds retested in dose-response had high values
T4 sequence (whole entry): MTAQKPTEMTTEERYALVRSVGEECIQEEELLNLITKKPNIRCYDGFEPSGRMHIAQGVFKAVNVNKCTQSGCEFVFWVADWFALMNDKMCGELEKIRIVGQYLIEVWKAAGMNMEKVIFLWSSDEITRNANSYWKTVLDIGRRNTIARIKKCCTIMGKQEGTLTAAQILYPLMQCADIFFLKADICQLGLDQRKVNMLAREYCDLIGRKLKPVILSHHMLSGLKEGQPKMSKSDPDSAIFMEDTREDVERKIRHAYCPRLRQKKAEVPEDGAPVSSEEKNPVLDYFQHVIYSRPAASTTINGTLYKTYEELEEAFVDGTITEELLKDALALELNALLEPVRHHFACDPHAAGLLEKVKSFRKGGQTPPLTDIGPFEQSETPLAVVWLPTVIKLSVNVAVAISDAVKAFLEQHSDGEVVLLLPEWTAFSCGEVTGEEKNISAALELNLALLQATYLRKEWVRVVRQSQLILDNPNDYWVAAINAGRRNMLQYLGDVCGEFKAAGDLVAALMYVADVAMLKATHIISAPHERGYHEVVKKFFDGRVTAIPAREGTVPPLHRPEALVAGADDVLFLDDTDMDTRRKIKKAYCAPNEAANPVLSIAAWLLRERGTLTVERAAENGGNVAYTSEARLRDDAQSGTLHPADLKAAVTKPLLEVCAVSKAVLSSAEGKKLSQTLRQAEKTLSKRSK

[8] = target: T4, Tyrosyl-tRNA synthetase, putative (Trypanosoma cruzi (strain CL Brener)); assay: Trypanosoma cruzi tyrosyl tRNA synthetase (TcYRS) SOP; type: functional; details: 30 µM
[9] = target: Chromo domain-containing protein 1 (Saccharomyces cerevisiae (strain ATCC 204508 / S288c) (Baker's yeast)) (UniProt P32657); assay: ScCHD-1 Enzyme Inhibition Assay; type: functional; details: 30 µM; also: in the data most compounds retested in dose-response had high values
Chromo domain-containing protein 1 (Saccharomyces cerevisiae (strain ATCC 204508 / S288c) (Baker's yeast)), sequence (P32657 whole entry, the tested form may be a part): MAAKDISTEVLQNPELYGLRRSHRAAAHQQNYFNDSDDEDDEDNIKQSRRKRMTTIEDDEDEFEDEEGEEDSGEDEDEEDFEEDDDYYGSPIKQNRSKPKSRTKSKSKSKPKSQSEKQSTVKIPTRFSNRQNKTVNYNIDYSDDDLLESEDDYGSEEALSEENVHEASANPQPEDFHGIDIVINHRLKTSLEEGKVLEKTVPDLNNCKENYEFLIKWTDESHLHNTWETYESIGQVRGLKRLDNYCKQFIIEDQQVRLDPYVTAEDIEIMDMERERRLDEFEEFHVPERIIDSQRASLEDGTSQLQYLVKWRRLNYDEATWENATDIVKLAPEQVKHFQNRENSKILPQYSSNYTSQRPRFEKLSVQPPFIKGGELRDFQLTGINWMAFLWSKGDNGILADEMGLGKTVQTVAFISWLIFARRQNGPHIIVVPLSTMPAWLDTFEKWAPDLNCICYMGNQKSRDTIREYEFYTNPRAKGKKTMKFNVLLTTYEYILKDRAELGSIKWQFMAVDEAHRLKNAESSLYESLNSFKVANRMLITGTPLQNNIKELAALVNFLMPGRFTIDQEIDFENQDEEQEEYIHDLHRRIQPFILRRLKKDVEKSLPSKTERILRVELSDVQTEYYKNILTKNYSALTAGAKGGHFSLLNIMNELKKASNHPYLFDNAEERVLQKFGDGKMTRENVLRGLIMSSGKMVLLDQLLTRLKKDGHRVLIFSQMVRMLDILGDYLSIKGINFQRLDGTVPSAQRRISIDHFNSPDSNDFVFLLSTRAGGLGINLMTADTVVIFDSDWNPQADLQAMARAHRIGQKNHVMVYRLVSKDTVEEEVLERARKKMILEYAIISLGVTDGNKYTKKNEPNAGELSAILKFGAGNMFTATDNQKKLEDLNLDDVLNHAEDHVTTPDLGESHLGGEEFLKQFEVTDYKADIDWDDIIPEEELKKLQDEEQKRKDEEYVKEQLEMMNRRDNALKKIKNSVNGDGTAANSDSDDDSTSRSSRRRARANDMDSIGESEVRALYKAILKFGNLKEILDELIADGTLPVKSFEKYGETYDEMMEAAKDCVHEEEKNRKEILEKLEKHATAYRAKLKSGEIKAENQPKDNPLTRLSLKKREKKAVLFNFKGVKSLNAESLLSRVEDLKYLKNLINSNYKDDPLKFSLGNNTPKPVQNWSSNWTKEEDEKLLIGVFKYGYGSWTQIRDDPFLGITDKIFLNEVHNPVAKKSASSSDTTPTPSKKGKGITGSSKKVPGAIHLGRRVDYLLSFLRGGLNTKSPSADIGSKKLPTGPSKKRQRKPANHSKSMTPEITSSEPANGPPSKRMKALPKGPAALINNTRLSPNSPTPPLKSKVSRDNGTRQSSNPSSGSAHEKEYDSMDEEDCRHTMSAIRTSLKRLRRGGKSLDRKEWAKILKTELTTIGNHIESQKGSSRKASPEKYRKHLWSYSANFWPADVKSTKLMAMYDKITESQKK

Protein translocase subunit SecA (Escherichia coli (strain K12)), sequence (P10408 whole entry): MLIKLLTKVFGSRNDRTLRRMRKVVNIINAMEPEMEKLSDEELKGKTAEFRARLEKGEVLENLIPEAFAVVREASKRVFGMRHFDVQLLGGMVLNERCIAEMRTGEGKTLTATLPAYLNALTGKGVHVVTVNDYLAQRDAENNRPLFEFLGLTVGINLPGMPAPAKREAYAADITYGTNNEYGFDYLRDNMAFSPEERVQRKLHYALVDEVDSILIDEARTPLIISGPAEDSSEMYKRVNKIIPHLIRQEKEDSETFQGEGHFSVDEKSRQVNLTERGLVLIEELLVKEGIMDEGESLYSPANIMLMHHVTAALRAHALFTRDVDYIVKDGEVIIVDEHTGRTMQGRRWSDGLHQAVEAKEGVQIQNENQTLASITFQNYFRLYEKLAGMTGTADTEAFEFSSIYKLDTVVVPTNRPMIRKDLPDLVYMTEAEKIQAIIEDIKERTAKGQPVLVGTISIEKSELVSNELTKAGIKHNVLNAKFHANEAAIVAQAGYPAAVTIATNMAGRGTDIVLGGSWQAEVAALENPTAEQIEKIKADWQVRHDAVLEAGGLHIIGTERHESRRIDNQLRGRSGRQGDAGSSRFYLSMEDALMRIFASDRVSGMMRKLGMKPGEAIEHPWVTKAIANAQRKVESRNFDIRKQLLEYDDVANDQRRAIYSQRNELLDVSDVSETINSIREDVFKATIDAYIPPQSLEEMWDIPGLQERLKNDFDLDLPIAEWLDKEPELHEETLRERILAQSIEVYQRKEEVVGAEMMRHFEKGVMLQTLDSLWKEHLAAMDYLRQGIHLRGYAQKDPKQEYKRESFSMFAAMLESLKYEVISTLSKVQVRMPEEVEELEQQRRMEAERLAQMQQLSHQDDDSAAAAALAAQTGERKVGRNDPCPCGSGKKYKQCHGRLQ
Sialic acid-binding Ig-like lectin 9 (Homo sapiens), sequence (Q9Y336 whole entry): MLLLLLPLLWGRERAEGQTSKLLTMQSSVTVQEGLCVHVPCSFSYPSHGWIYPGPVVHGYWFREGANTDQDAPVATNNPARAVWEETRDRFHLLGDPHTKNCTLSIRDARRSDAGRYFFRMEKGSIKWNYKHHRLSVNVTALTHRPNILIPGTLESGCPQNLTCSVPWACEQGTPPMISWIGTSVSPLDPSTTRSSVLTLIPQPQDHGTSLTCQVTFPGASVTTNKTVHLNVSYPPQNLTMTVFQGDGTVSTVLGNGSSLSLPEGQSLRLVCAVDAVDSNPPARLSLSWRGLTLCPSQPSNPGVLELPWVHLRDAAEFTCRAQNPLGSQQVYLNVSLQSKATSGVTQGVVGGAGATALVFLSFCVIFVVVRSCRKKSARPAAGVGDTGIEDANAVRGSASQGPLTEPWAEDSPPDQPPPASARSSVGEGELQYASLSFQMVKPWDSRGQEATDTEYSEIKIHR

SMILES	Percent Effect [1]	Percent Effect [2]	Percent Effect [3]	Percent Effect [4]	Percent Effect (Trypanosoma cruzi)	Percent Effect [5]	Percent Effect [6]	Percent Effect (Homo sapiens)	Percent Effect [7]	Percent Effect [8]	Percent Effect [9]
Cc1noc(C2CCCCN2C(=O)NC2CCCC2)n1 (configuration not stated)	1.58%	7.89%	5.88%	-7.67%	-9.25%	-2.37%	21.8%	0.903%	2.13%	2.6%	-4.56%
O=C1NCC[C@]12CN(Cc1ccoc1)C[C@H]2c1ccccc1	4.22%	15.6%	11.9%	-15.6%	-8.38%	1.94%	13.8%	11%	4.23%	6.41%	-8.29%
CCn1cc(NC(=O)NCC(O)CN2CCc3ccccc3C2)cn1 (configuration not stated)	-1.09%	23.4%	-8.59%	-13.8%	-0.0979%	-6.53%	18.2%	34.1%	8.57%	30.6%	-18.1%
CC(C)c1cc(NCC(C)N2CCCC2)n2nccc2n1 (configuration not stated)	1.2%	8.11%	1.17%	6.08%	-2.51%	-1.43%	20.5%	6.7%	12.2%	17.1%	-5.28%
CC(C)(C)c1n[nH]c(C2CN(C(=O)c3csnn3)CCO2)n1 (configuration not stated)	-8.03%	18.4%	-1.35%	7.53%	7.5%	1.18%	2.4%	6.98%	6.38%	15.6%	-19.5%
Cc1ncsc1C(=O)NCc1cccs1	0.275%	16.2%	-1.61%	5.83%	0.464%	0.185%	14%	21.8%	6.93%	23.2%	-4.46%
CCOCC(=O)N1C[C@@H](O)[C@H](N(C)Cc2ccc(OC)cc2)C1	-3.53%	4.05%	6.78%	3.17%	-1.19%	0.232%	9.05%	6.37%	5.38%	9.09%	-14.5%
CCc1nnc(CNCC2CCN(CC(O)c3ccccc3)CC2)o1 (configuration not stated)	-4.81%	19%	-3.87%	-2.88%	-2.15%	-7.1%	11.5%	14%	-2.08%	12.7%	-30.3%
Cc1nc(C2CCCN(C(=O)CCCn3ccnc3C)C2)no1 (configuration not stated)	-3.92%	-5.2%	-5.99%	-4.13%	-3.37%	3.56%	-3.21%	22.2%	-0.971%	-2.44%	5.19%
Cc1cnc2n1CCN(C)C21CCN(C(=O)CC(C)C)CC1	-2.76%	8%	2.31%	1.76%	-5.21%	-26.3%	8.38%	-3.36%	-1.04%	15%	-7.37%
Cc1ccc(C)c(-n2ccc3nc(N4CCCC4)ncc3c2=O)c1	-0.118%	-6.67%	21.7%	3.47%	-2.16%	-6.16%	-2.96%	-1.59%	3.17%	-5.13%	-0.262%
Cc1cccc(-c2ccc(C(=O)NCCN(C)C3CC3)c(=O)[nH]2)c1	-4.4%	0%	-7.73%	-0.0788%	-4.43%	4.41%	-0.721%	19%	0.493%	6.17%	-1.94%
c1cnn(CC2CN(Cc3ccc(-n4ccnc4)cc3)CCO2)c1 (configuration not stated)	-2.02%	17.7%	-6.89%	4.49%	3.68%	0.76%	6.14%	0.886%	9.36%	24.1%	-2.59%
CSCC(=O)N1CCCC(n2ccnc2C(C)C)C1 (configuration not stated)	-0.321%	15.8%	-1.19%	-13.5%	-6.63%	5.4%	6.01%	-1.49%	8.37%	18.5%	-9.2%
Cc1cnc(C(=O)N(CCN(C)C)Cc2ccc(Cl)cc2)cn1	-0.752%	20.8%	5.67%	9.21%	4.37%	9.71%	15.3%	-3.66%	4.21%	10.3%	-4.76%
COCc1cc(O)nc(C2CCCN(Cc3cc(OC)ccc3F)C2)n1 (configuration not stated)	-7.04%	1.35%	4.88%	5.64%	-3.56%	-2.09%	-0.312%	16.7%	-2.15%	-1.3%	-9.01%
O=C([C@H]1CCCO1)N1CC[C@H](O)[C@@H]1Cc1ccncc1	-0.613%	5.2%	0.39%	3.47%	-2.07%	8.39%	-1.57%	-7.18%	4.23%	1.28%	-0.313%
CCc1c(C(=O)NCC2CCS(=O)(=O)C2)cnn1-c1ccc(C)cc1 (configuration not stated)	-3.51%	17.7%	-2.2%	-1.25%	2.74%	4.94%	2.54%	5.86%	5.42%	21.5%	-6.44%
CC(C)C(=O)N1CCCC(c2cc(C(F)F)n3ncnc3n2)C1 (configuration not stated)	-6.98%	4.05%	6.16%	-5.54%	-4.94%	-6.73%	4.21%	18%	-3.23%	1.3%	-0.33%
CCCc1cc(C(=O)N2CCCC(n3ccnc3C)C2)[nH]n1 (configuration not stated)	-3.55%	5.06%	-3.54%	9.52%	3.87%	3.04%	-7.94%	15.5%	3.45%	11.4%	-1.51%
Cc1cccn2c(=O)cc(CN3CCCCC3Cn3cncn3)nc12 (configuration not stated)	-9.82%	-2.7%	-1.37%	-1.48%	-4.2%	-1.74%	9.53%	-10.4%	-1.07%	-6.17%	-6.48%
CCc1nc(C)c(C(=O)N2C[C@H]3CC[C@@H]2CN(S(=O)(=O)N(C)C)C3)s1	-5.92%	2.67%	-0.605%	-2.09%	-8.28%	-2.08%	15.9%	21.2%	-0.546%	3.7%	-4.98%

Reference: ChEMBL document CHEMBL3988442, “University of Dundee, Small-Polar-MMV Screening Library” (2021)
